# The entries come from a sample that favours hits as a whole.
# Marburg entry inh: Marburg virus entry inhibition. Marburg virus pseudotyped entry inhibition, cell reporter. Potency, µM (series often up to 37.8 µM), for inactives: top-dose activity change, negative = inhibition, hits mostly inhibitors. actives 1.8% (n = 300,000); calls by dose curve; tested in HEK293 cells; also: potency is read from the fitted curve at half-maximal effect; % is scaled to controls: 0 for no effect and ±100 for the full control effect
# Shiga inhibitor: Shiga toxin inhibition | Vero cells, Shiga toxin protein synthesis inhibition reporter | inhibition, % at 38.7 µM | actives 9.2% (n = 290,000) | AID 2315; in the data active = inhibition mostly above about 28%, no sharp cut-off; inactive = mostly below about 43%; also: 0% is about no effect
# AMA1 RON2 block: disrupts binding of P. falciparum AMA1 to RON2; actives 0.2% (n = 360,000); AID 720542; AlphaScreen AMA1-biotinylated RON2 peptide binding; Potency, µM (top dose mostly 58.2 µM), without a hit: at the top dose activity change, negative = inhibition, most hits filed as inhibitors; active = well fitted inhibition curve with a large enough effect; inconclusive = small, poorly fitted or top-dose-only effect; inactive = no such curve, though single readings can be large or run the other way;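 also: potency is read from the fitted curve at half-maximal effect; 0% = vehicle wells and -100% = peptide control; nearly all actives have a fitted effect of over 45% in size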
#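 AMA1 (3D7) with his tag at 25 nM final met compounds first, then biotinylated RON2 peptide at 25 nM; detection used donor plus acceptor beads, 10 µg/mL apiece, read by AlphaScreen after 30 min at room temperature.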
# Lassa entry inh: blocks Lassa virus binding to or entry into cells. Lassa virus pseudotype entry inhibition, cell reporter. actives 1.2% (n = 300,000). Potency, µM (doses to about 37.9 µM), inactives show top-dose activity change, negative = inhibition, most hits filed as inhibitors; calls by dose curve; tested in HEK293 cells; also: potency is read from the fitted curve at half-maximal effect; % is scaled to controls: 0 for no effect and ±100 for the full control effect; nearly all actives have a fitted effect of over 50% in size
# Cycloheximide cs: counter-screen for Shiga toxin inhibitors: cycloheximide protein synthesis inhibition; cell reporter, cycloheximide protein synthesis inhibition counterscreen; max response, %; actives 12% (n = 300,000); AID 2314; in the data active = max response mostly above about 13%, no sharp cut-off; inactive = mostly below about 14%; also: read at 38.3 µM for the half of the compounds with a filed dose; 0% is about no effect
# * = called active by the depositor; u = inconclusive; x = no result given; ! = not confirmed by another sample; [ ] = dose if it differs, or a comment.
SMILES,Marburg entry inh,Shiga inhibitor,AMA1 RON2 block,Lassa entry inh,Cycloheximide cs
O=C(NNC(=S)NC(=O)c1ccccc1)c1ccc(O)cc1,-6%[46.1 µM],13,95%,14%[46.1 µM],7
COc1ccccc1C(=O)COC(=O)COc1cccc2c1OC(C)(C)C2,4%,85*,-7%,-12%,52*
Cc1cc(C)cc(NC(=S)Nc2cccc3ccccc23)c1,x,-15,85%,x,-2
Cc1sc2nc(CSc3ccc([N+](=O)[O-])cc3)[nH]c(=O)c2c1C,x,16,x,x,-2
COc1ccc(NC(=O)C(=S)N2CCCC2)cc1,u,35,13%,u,30*
CC(=O)OCC(NC(=O)C(CCCCNC(=O)OCc1ccccc1)NC(=O)OC(C)(C)C)C1OC(n2cc(F)c(=O)[nH]c2=O)C(OC(C)=O)C1OC(C)=O (stereo unspecified),x,-4,x,x,-3
CCc1cc(C(=O)N2CCCC(C(=O)c3ccc(Oc4ccccc4)cc3)C2)n(C)n1 (stereo unspecified),11µM*,-4,-3%,-19%[46.1 µM],-2
O=C1CCCN1CCCNc1nc(NCc2ccccc2)nc2ccsc12,x,x,-1%,x,x
Cc1ccc(Nc2nc(Cl)nc(NC3CCCCC3)n2)cc1,u,62*,4%,-26%,25*
COc1ccc(CC(=O)OCC(=O)NC2CCCC(C)C2C)cc1OC (stereo unspecified),-16%,x,4%,-15%,x
O=C(COc1ccc(Cl)cc1Cl)Nc1ccc(Cl)cn1,u,92*,-1%,u,30*
S=C(Nc1ccc(Nc2ccccc2)cc1)Nc1ccccn1,u,100*,-7%,u,37*
Cc1c(Cl)cccc1NC(=S)NCCc1ccc(C(F)(F)F)cc1,10µM*,-4,49%,u,-3
Cc1cccc(N2CCN(C(=O)c3cccc(N4CCCC4=O)c3)C(C)C2)c1 (stereo unspecified),x,6,2%,x,1
CCc1nc2ccc(C(=O)N(C)Cc3ccccc3)cn2c1N(C)Cc1ccc(OC)cc1,x,x,-2%,x,x
COc1cccc(CN2CC(C(=O)N(C)Cc3ccc(C)cc3)CCC2=O)c1 (stereo unspecified),x,29,-2%,x,43*
CCOC(=O)/C(C#N)=C(/C)c1ccc(OC)cc1,-7%[46.1 µM],-2,26%,1%,6
CCOC(=O)c1ccn(-c2nc(-c3cccc(OC)c3)cc(C(F)(F)F)n2)n1,11%[46.1 µM],x,x,18%[46.1 µM],x
CN1C(C(=O)Nc2cccc(O)c2)=CC(c2ccco2)=NS1(=O)=O,u,8,9%,-6%[46.1 µM],10*
O=C(CCCc1ccccc1)Nc1ccccn1,9%[46.1 µM],74*,30%,20%[46.1 µM],19*
COCCNC(=O)CN(Cc1ccc2c(c1)OCO2)C(=O)CCC(=O)Nc1nccs1,1%,-10,-1%,23%,-1
CCOc1ccc(OCc2cccc(C(=O)N3CCCC3)c2)cc1,u,139*,12%,u,87*
COC(=O)c1ccc(CN2CCSC2=N)cc1,x,-4,-6%,x,-2
CC(=O)C1=CN(CCc2c[nH]c3ccccc23)C(=O)NC1c1ccccc1 (stereo unspecified),3%[14.2 µM],x,x,x,x
O=C(NCCc1ccccc1)c1ccc2c(c1)OCO2,1.3µM*,-3,45%,1.1µM*,-1
SMILES,Marburg entry inh,Shiga inhibitor,AMA1 RON2 block,Lassa entry inh,Cycloheximide cs
Cc1cc(C)nc(S/C=C/C(=O)c2ccc(F)cc2)n1,x,68*,x,x,37*
CN=c1nc(-c2ccccc2)n(-c2ccccc2)s1,14µM*!,x,-16%,23µM*,x
O=C(N/N=C/c1ccnc2ccccc12)c1ccccc1O,3%,32,-7%,u,27*
CCOc1ccc(-n2c(=O)c3sccc3n(CC(=O)NCC3CCCO3)c2=O)cc1 (stereo unspecified),15%[46.1 µM],-17,-24%,-2%[46.1 µM],-4
Cn1nnnc1SCc1ccc(C(=O)Nc2ccc(Br)cc2)cc1,14%,57*,5%,u,47*
O=C(CSc1nnc(-c2cccs2)o1)N1CCc2ccccc21,0%,-18,4%,-3%,1
COC(=O)/C=C1/S/C(=N/N=C/c2ccc(N(C)C)cc2)NC1=O,-1%,16,x,x,1
COc1cc(C2CC(c3ccccc3)=NN2c2ccccc2)ccc1OCC(=O)O (stereo unspecified),0%[46.1 µM],-1,3%,1%[46.1 µM],-5
COc1ccc(NC(=O)Nc2ccccn2)cc1OC,x,62*,4%,x,34*
CN(c1ccccc1)S(=O)(=O)c1cccc(NC(=O)CSc2nncs2)c1,u,-3,2%,10µM*,-2
COc1ccc(C)cc1Nc1n[n+](-c2ccccc2)c(-c2ccc(NC(C)=O)cc2)s1,x,0,0%,x,2
COc1ccc2cc1Oc1ccc(cc1)CC1c3c(cc(OC)c4c3Oc3cc5c(cc3O4)CCNC5C2)CCN1C (stereo unspecified),x,-22,14µM*,x,-6
COc1ccccc1C(=O)NC(=Nc1nc2ccccc2o1)NC(=O)c1ccccc1OC,-14%[46.1 µM],22*,-5%,0%[46.1 µM],17*
Brc1ccccc1OCCCCCN1CCOCC1,-17%[46.1 µM],135*,6%,x,29*
O=C1NC[C@H](CCCCN2C[C@H](Cc3ccccc3)N(CCc3ccc(O)cc3)C(=O)C2=O)N(CCC2CCCCC2)C1=O,x,x,-18%,x,x
CSc1ccc(Cl)c(C(=O)N(C)CC(=O)Nc2ccc(N3CCOCC3)cc2)c1,u,x,-18%,-26%,x
N#CC(=C1C=C(Br)C(=NO)C=C1Cl)c1cccc2ccccc12,x,x,14µM*,x,x
CCCC(=O)Nc1ccc(C(N)=O)cc1,-8%[46.1 µM],3,-10%,-6%,3
CCOc1ccc(N2C(=O)c3ccccc3C2=O)cc1,u,8,9%,u,8
O=[N+]([O-])c1cccc(-c2n[nH]c(=S)n2Cc2ccccc2)c1,15%,-16,52%,5%,-3
CCOc1ccc2oc(=O)cc(CN3CCN(C(=O)c4ccc(Cl)cc4)CC3)c2c1,6%[46.1 µM],x,x,10%[46.1 µM],x
Cn1cc([N+](=O)[O-])c(C(=O)Nc2ccc(-c3nc4ccccc4o3)cc2)n1,x,69*,0%,x,39*
O=C(Nc1cccc([N+](=O)[O-])c1)c1ccc2nsnc2c1,21%[46.1 µM],27,-7%,24%[46.1 µM],17
